Test system: Drosophila S2 cl14 SmoIP sensor cells
Assay: normalized SmoIP GFP fluorescence (untreated unstimulated = 0%, untreated Hh-stimulated = 100%); higher = more Smo activation sensor fluorescence
Conditions: compound concentration: 2 uM, 24 h
[1] = stimulation: Hh conditioned medium (+Hh)
[2] = stimulation: mock conditioned medium (-Hh)
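Note: flow cytometry read-out as median GFP intensity of gated cells, compounds added 30 min before Hh-conditioned or mock medium, mock-treated cells serving as unstimulated baseline.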

| Structure (SMILES) | normalized SmoIP GFP fluorescence [1] | normalized SmoIP GFP fluorescence [2] |
| --- | --- | --- |
| COc1ccccc1OCCNCC(O)COc1cccc2[nH]c3ccccc3c12 (stereo not drawn) [carvedilol] | 118% | -7.78% |
| CCC(CC)CC1(C(=O)Nc2ccccc2SC(=O)C(C)C)CCCCC1 [dalcetrapib-jtt-705] | 137% | -10.6% |
| Cc1cncc(CN2CCC(=C3c4ccc(Cl)cc4CCc4cccnc43)CC2)c1 [rupatadine-fumarate] | 112% | 3.77% |
| c1ccc2c(CCNc3ccc(Nc4ccncc4)cc3)c[nH]c2c1 | 106% | 10.7% |

Source: the supplement of paper PMC5662767
